Bioassay records (PubChem)
HT1080-NT tox: qHTS for induction of synthetic lethality in tumor cells producing 2HG: qHTS for the HT-1080-NT fibrosarcoma cell line; HT-1080-NT fibrosarcoma viability, CellTiter-Glo ATP luminescence, 48 h; actives 1.6% (n = 360,000); Potency, µM (series often up to 46.1 µM), without a hit: at the top dose activity, negative = less viability, most hits filed as cytotoxic;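 note: NT is the 2HG producing partner of a matched IDH1 knockdown line; potency is the fitted concentration of half-maximal effect; 0% = DMSO-treated cells and -100% = media-only wells without cells; nearly all actives have a fitted effect of over 55% in size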
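HT-1080-NT; 750 cells/well; 5% FBS RPMI; 48 h compound, 37 degrees C; CellTiter-Glo luminescence; curve fitting and curve-class assignment.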
TDP1 cell noCPT: qHTS for Inhibitors of human tyrosyl-DNA phosphodiesterase 1 (TDP1): qHTS in cells in absence of CPT | DT40 Tdp1-/- hTDP1 cells, no CPT, ATP luminescence, 48 h | actives 15% (n = 420,000) | Potency, µM (top dose mostly 46.2 µM), without a hit: at the highest dose activity change, negative = growth inhibition, actives largely listed as inhibitors; note: potency is the fitted concentration of half-maximal effect; nearly all actives have a fitted effect of over 55% in size
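Luminescent ATP content (CellTiter-Glo) served as the growth readout. Knockout chicken DT40 cells expressing human TDP1 were exposed to compounds without camptothecin for a minimum 48 hr at 37 °C.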
HT1080 IDH1KD tx: qHTS for induction of synthetic lethality in tumor cells producing 2HG: qHTS for the HT-1080-IDH1KD cell line; HT-1080 IDH1 knockdown viability, ATP luminescence, 48 h; Potency, µM (series often up to 46.1 µM), for the others: at the top dose activity, negative = toxicity, most hits filed as cytotoxic; actives 2% (n = 360,000); AID 686971, 2013;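 note: potency is the fitted concentration of half-maximal effect; 0% = DMSO wells and -100% = cell-free medium wells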
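Viability of IDH1-knockdown HT-1080 fibrosarcoma cells was assessed by CellTiter-Glo after 48 h at 37 °C with titrated compound; concentration-effect curves were classified by fit quality and response size.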
IL-1B inflam inh: qHTS for Inhibitors of Inflammasome Signaling: IL-1-beta AlphaLISA Primary Screen. THP-1 LPS/ATP IL-1B secretion, AlphaLISA, 16 h; stronger effect = lower value. activity change, % at 57.5 µM. actives 4.7% (n = 360,000). AID 743279, 2014; in the data active = activity change below about -50%; inconclusive = mostly about -30% to -49%
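THP-1 cells pretreated 1 hr with compounds (up to 57.5 uM final), then stimulated with LPS (250 ng/mL final) plus ATP (1.25 mM final); secreted IL-1B measured by AlphaLISA after 16 hr, decreased signal indicating inhibition.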
TDP1 cell CPT: qHTS for Inhibitors of human tyrosyl-DNA phosphodiesterase 1 (TDP1): qHTS in cells in presence of CPT | Potency, µM (titrated, usually from 46.2 µM), inactives show at the top dose activity change, negative = growth inhibition, actives largely listed as inhibitors | actives 12% (n = 420,000) | chicken DT40 Tdp1-/-;hTDP1 cells + 20 nM CPT, ATP luminescence, 48 h; note: potency is the fitted concentration of half-maximal effect; nearly all actives have a fitted effect of over 55% in size
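Chicken DT40 Tdp1-/- cells stably complemented with human TDP1 were seeded at 400 cells/well in medium containing 20 nM camptothecin, exposed to pin-transferred compounds, and grown at 37 °C for at least 48 hr. Viability was read as ATP luminescence.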
ELG1 DNA repair: qHTS screen for small molecules that inhibit ELG1-dependent DNA repair in human embryonic kidney (HEK293T) cells expressing luciferase-tagged ELG1; HEK293T ELG1-luciferase reporter, luminescence, 16 h; DNA damage induced by 5-fluorouridine; Potency, µM (top dose mostly 46.1 µM), for inactives: top-dose activity change, negative = inhibition, most hits filed as inhibitors; actives 2.3% (n = 330,000); note: potency is the fitted concentration of half-maximal effect; nearly all actives have a fitted effect of over 55% in size
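In this reporter screen, reduction of luminescence relative to DMSO vehicle indicated activity. Compounds and 5-fluorouridine were added together to 2,000 cells per well, incubated for 16 hr at 37 °C, then developed with ONE-Glo.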
Starred values were filed as active, the others as inactive; ? = inconclusive; / = not tested or not shown; [ ] = remark or other dose. This is a sample that favours compounds with a hit; in the whole collection about 19% have one here. Unless noted, calls come from the whole dose curve; as a rule, active = well fitted curve in the direction sought with a large enough effect; inconclusive = small, poorly fitted or top-dose-only effect, or another doubt; inactive = no such curve, though single readings can be large; an effect the other way counts as inactive or inconclusive. Unless noted, % is set by controls: 0 for no effect and ±100 for the full control effect.

SMILES | HT1080-NT tox | TDP1 cell noCPT | HT1080 IDH1KD tx | IL-1B inflam inh | TDP1 cell CPT | ELG1 DNA repair
Cc1ccc(CN(Cc2ccco2)C(=O)c2oc3c(C)c(C)ccc3c2C)cc1 | / | 23µM* | / | / | ? | /
N#C/C(=C\c1cn[nH]c1-c1ccc(Cl)cc1)C(=O)NC1CC1 | -5% | ? | -7% | ? | ? | ?
Clc1cccc(CNc2nc(-c3cccnc3)nc3ccccc23)c1 | -30% | ? | ? | -17 | ? | ?
O=C1NC[C@H](Cc2ccc(O)cc2)N(C[C@@H]2CCCN2C[C@H](Cc2ccc(O)cc2)N2C[C@H](Cc3ccccc3)N(CCc3ccccc3)C(=O)C2=O)C1=O | 3% | ? | 5% | 13 | ? | /
COc1cc(CC(=O)Oc2ccc3c(c2)OCO3)cc(OC)c1OC | 1% | ? | 1% | 3 | ? | -9%
Nc1nc2c(c(=O)[nH]1)N(C=O)C(CNc1ccc(C(=O)NC(CCC(=O)O)C(=O)O)cc1)CN2 (stereo not given) | / | -5% | / | / | 24% | /
COc1cccc(N2CCN(c3ccc(S(=O)(=O)N4CCN(C)CC4)cc3[N+](=O)[O-])CC2)c1 | -5% | ? | -5% | -5 | ? | ?
CN(C)c1ccc(C(CNC(=O)c2cccc(C(F)(F)F)c2)N2CCCC2)cc1 (stereo not given) | / | 16µM* | / | / | 15µM* | /
COc1ccc(C)cc1-n1nnnc1SCC(=O)Nc1cc(C)on1 | -1% | ? | -1% | -5 | ? | ?
O=c1c2ccccc2c(/C=N/c2n[nH]c(CCCO)n2)c(O)n1-c1ccccc1Cl | 2% | -26% | 0% | -7 | ? | -18%
CCOc1ccc(NC(=S)N(CCc2c(C)[nH]c3ccc(C)cc23)Cc2ccco2)cc1 | -16% | ? | -27% | ? | ? | 16µM*
CC(=O)Nc1ccc(S(=O)(=O)N2CCC(C(=O)NCCC(=O)NCc3ccccc3)CC2)cc1 | 5% | 29% | 10% | 4 | -28% | 13%
CCOC(=O)c1c(S(=O)(=O)N2CCCC(C(=O)Nc3ccc(C)cn3)C2)c(C)n(C)c1C (stereo not given) | 6% | ? | 7% | -1 | ? | 6%
CN(C)S(=O)(=O)c1cccc(NC(=O)COc2ccccc2C(=O)NCc2ccccc2)c1 | -5% | ? | 0% | -7 | 16µM* | ?
Cc1ccc(-c2cc(C(=O)N3CCOCC3)c3ccccc3n2)cc1 | -19% | -11% | -9% | 16 | 3% | 12%
Cc1ccsc1-c1cc2nc(Nc3ccc(F)cc3)n(C)c(=O)c2s1 | -1% | ? | -11% | -23 | ? | /
Cc1ccc(S(=O)(=O)c2nc(-c3ccccc3Cl)oc2N2CCN(C)CC2)cc1 | -3% | 23µM* | 2% | -66* | ? | -18%
CCNC(=S)NNC(=O)c1cc(-c2cccc(OCC)c2)nc2ccccc12 | ? | 10µM* | 7% | -1 | 15µM* | ?
COc1ccc2cc(Br)ccc2c1CC(=O)N1CCCC1 | -24% | ? | -13% | -14 | -14% | -5%
COc1ccc(NC(=O)CSc2nc3ccccc3nc2Cc2ccc(C)cc2)cc1Cl | / | ? | / | / | 13µM* | /
Cc1cc(S(=O)(=O)NC2CCCCC2)ccc1OCC(=O)N1CCOCC1 | 1% | -22% | 1% | 6 | -28% | -20%
COc1ccc(NC2CCCN(C(=O)CSc3ccccn3)C2)cc1OC (stereo not given) | -3% | -1% | 1% | 34 | -21% | -2%
O=C(NCc1ccco1)c1cc(-c2cccc(Cl)c2)on1 | -3% | -10% | -22% | -6 | -6% | ?
CC1CC(C)CN(C(=O)c2ccc3ccccc3c2)C1 (stereo not given) | 8% | ? | 13% | -51* | ? | 14%
O=C(Nc1cccc(S(=O)(=O)N2CCCCC2)c1)c1cc(=O)[nH]c2ccccc12 | 9% | 18µM* | 9% | ? | 23µM* | 26µM*
SMILES | HT1080-NT tox | TDP1 cell noCPT | HT1080 IDH1KD tx | IL-1B inflam inh | TDP1 cell CPT | ELG1 DNA repair
Cc1cccc(NC(=O)CSc2nc(=O)n(CCN3CCOCC3)c3c2CCCC3)c1C | 9% | -20% | 0% | -12 | -21% | -2%
CCCN(CCC)CCc1cccc2c1CC(=O)N2 | / | -16% | / | / | -6% | /
c1ccc(Oc2ccc(-c3cc(NCCc4cccnc4)n4nccc4n3)cc2)cc1 | ? | -29% | 25% | 10 | ? | /
CC(C)CCNC(=O)C1CCN(C(=O)c2cc3sccc3n2Cc2ccc(Cl)cc2)CC1 | / | 9.2µM* | / | / | 18µM* | /
Cc1ccc(C)c(OCCCNC2CCCC2)c1C | -29% | 9.2µM* | -4% | -8 | 23µM* | 5%
O=c1c2ccc([N+](=O)[O-])cc2ncn1Cc1ccccc1C(F)(F)F | -1% | ? | 2% | 11 | -25% | 5%
O=C(C1CCCCC1)N1C[C@@H](n2cc(-c3ccc(F)cc3)nn2)[C@H](O)C[C@@H]1c1ccc(Cl)cc1 | ? | 23µM* | ? | ? | 18µM* | /
COc1ccc(S(=O)(=O)n2nc(C)c(S(=O)(=O)N3CCCCCC3)c2C)cc1OC | / | -1% | / | / | -23% | /
COc1ccc(CN2C(=O)CN(S(C)(=O)=O)CC2(C)C(=O)NC(C)C)cc1OC (stereo not given) | -2% | 16% | 10% | -13 | 16% | /
O=C(CN1C(=O)CCc2cc(Br)ccc21)Nc1ccc(OC(F)(F)F)cc1 | / | -4% | / | / | ? | /
O=C(CN1CCC(n2nnc3cc(F)ccc32)CC1)NC1CC1 | 9% | -3% | 13% | 2 | 12% | 0%
COc1cccc2sc(N3CCN(C(=O)C4COc5ccccc5O4)CC3)nc12 (stereo not given) | -16% | ? | -14% | -7 | ? | ?
O=C(NC1CCCCC1)c1nn2c(C(F)(F)F)cc(-c3ccco3)nc2c1Br | -9% | -19% | 0% | 0 | -2% | ?
Clc1ccc(-c2nc3ccncc3[nH]2)cc1 | ? | ? | ? | 4 | 10µM* | ?
CC(C)C#Cc1ccc2c(c1)O[C@@H](CN(C)S(=O)(=O)c1cn(C)cn1)[C@@H](C)CN([C@H](C)CO)S2(=O)=O | -3% | ? | 1% | -2 | ? | /
